Measured values reported in PubChem BioAssay (NCATS).
Records with an inconclusive call do not appear. The source made the active and inactive calls. Calls come from the whole dose curve; as a rule, active = well fitted inhibition curve with a large enough effect; inconclusive = small, poorly fitted or top-dose-only effect; inactive = flat fitted curve, though single readings scatter.

Key:
Test in all cases: qHTS profiling for inhibitors of Plasmodium falciparum proliferation (AID 504749); note: nearly all actives have a fitted effect of over 60% in size
CP238 = conditions: P. falciparum in erythrocytes, SYBR Green DNA, 72 h; series mostly up to 28.7 µM
In short: (§1)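 Parasite proliferation within erythrocytes, 72 h exposure. Endpoint: SYBR Green I fluorescence after overnight lysis at room temperature. Controls: 0.29 uM artemisinin, DMSO.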

CP247 = conditions: P. falciparum in erythrocytes, SYBR Green DNA, 72 h; series mostly up to 28.7 µM
In short: as §1

CP250 = conditions: P. falciparum in erythrocytes, SYBR Green DNA, 72 h; series mostly up to 28.7 µM
In short: as §1

CP252 = conditions: P. falciparum in erythrocytes, SYBR Green DNA, 72 h; series mostly up to 28.7 µM
In short: as §1

CP260 = conditions: P. falciparum in erythrocytes, SYBR Green DNA, 72 h; series mostly up to 28.7 µM
In short: as §1

CP262 = conditions: P. falciparum in erythrocytes, SYBR Green DNA, 72 h; series mostly up to 28.7 µM
In short: as §1

CP265 = conditions: P. falciparum in erythrocytes, SYBR Green DNA, 72 h; series mostly up to 28.7 µM
In short: as §1

CP266 = conditions: P. falciparum in erythrocytes, SYBR Green DNA, 72 h; series mostly up to 28.7 µM
In short: as §1

CP268 = conditions: P. falciparum in erythrocytes, SYBR Green DNA, 72 h; series mostly up to 28.7 µM
In short: as §1

CP256 = conditions: P. falciparum in erythrocytes, SYBR Green DNA, 72 h
In short: as §1

Measured: Potency
Potency is the fitted concentration of half-maximal effect.

CCCOc1ccc2nc(NC(=O)OC)sc2c1
not listed: CP256
inactive: all other assays above

COC1C(OC(=O)/C=C/C=C/C=C/C=C/C(=O)O)CCC2(CO2)C1C1(C)OC1CC=C(C)C (stereo not given)
active: CP256 70.8 nM | CP268 3380 nM

C=CCNC1=C2C[C@@H](C)C[C@H](OC)[C@H](O)[C@@H](C)/C=C(\C)[C@H](OC(N)=O)[C@@H](OC)/C=C\C=C(/C)C(=O)NC(=CC1=O)C2=O
active: CP238 1580 nM | CP247 2240 nM | CP250 2240 nM | CP252 1780 nM | CP256 2240 nM | CP260 2240 nM | CP265 2000 nM | CP266 10700 nM | CP268 5360 nM
